Shown are actives, neighbours in structure and some others; about 10% of the full set was active somewhere.
3T3 cytotox = cytotoxic compounds in NIH 3T3 cells. NIH 3T3 viability, CellTiter-Glo ATP luminescence, 48-72 h. Potency, µM (highest dose often 96.7 µM), for the others: top-dose activity change, negative = cytotoxicity, usual class: inhibitors. 94,000 tested, 4.3% active. AID 1345082; further: nearly all actives have a fitted effect of over 55% in size
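First NIH 3T3 cells are plated at 400 cells/well; next compound is pinned in; then plates incubate 48 or 72 hr at 37 °C; finally CellTiter-Glo is added and luminescence read after 10 min.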
NPR1 antag = antagonists of human natriuretic peptide receptor Npr1 | Potency, µM (top dose mostly 46.3 µM), without a hit: at the top dose activity change, negative = inhibition, hits mostly inhibitors | 76,000 tested, 1.6% active | HEK293 hNpr1 GloSensor cGMP, ANP-stimulated luminescence; calls by dose curve; further: nearly all actives have a fitted effect of over 60% in size
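Compound pre-incubated 30 min at room temperature on GloSensor-loaded HEK293 cells stably carrying hNpr1 and the pGS-40F cGMP biosensor. Stimulation uses hNppA at 0.1 nM final; luminescence is taken at baseline and 20 min post-agonist.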
GPT2 inhibitor = blocks human glutamate pyruvate transaminase 2; 100,000 tested, 0.25% active; Potency, µM (highest dose often 57.7 µM), for the others: at the highest dose activity change, negative = inhibition, hits mostly inhibitors; Q8TD30; Recombinant GPT2, coupled pyruvate oxidase/HRP Amplex Red fluorescence; further: nearly all actives have a fitted effect of over 60% in size
Target sequence (Q8TD30 whole entry, looked up): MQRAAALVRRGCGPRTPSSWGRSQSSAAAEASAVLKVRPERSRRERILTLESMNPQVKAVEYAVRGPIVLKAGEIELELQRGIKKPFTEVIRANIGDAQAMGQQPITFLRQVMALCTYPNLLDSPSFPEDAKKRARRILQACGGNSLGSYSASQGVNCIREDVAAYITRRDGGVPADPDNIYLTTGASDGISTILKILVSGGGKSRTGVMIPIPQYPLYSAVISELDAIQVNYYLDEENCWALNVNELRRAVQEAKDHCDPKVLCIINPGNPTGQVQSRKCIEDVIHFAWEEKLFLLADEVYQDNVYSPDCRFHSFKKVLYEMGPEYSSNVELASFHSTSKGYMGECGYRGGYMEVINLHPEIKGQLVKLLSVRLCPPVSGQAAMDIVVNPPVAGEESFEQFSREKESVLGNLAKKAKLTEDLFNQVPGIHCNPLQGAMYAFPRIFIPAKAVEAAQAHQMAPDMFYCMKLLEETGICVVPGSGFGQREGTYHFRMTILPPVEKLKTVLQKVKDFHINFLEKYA
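Inhibition is scored from Amplex Red fluorescence generated when pyruvate oxidase and HRP act on pyruvate released by GPT2. Reactions contain 10ng/uL enzyme, 250uM a-KG and 2mM L-alanine and run 30 min at room temperature.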
Luciferase inh = inhibitors of firefly (Photinus pyralis) luciferase | P08659 | purified P. pyralis luciferase, luminescence, biochemical | Potency, µM (doses to about 115 µM), usual class: inhibitors | 76,000 tested, 2.5% active | AID 1347043; further: nearly all actives have a fitted effect of over 65% in size
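Cell-free enzyme assay, 10nM P. pyralis luciferase, luciferin and ATP each at 10uM. Inhibition profiled over a 6-point titration, read as luminescence.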
HEK cytotox = cytotoxic compounds in HEK 293 cells | HEK 293 viability, ATP luminescence (CellTiter-Glo), 48-72 h | Potency, µM (highest dose often 115 µM), without a hit: at the top dose activity change, negative = cytotoxicity, hits mostly inhibitors | 94,000 tested, 6.6% active | AID 1345083; further: nearly all actives have a fitted effect of over 60% in size
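CellTiter-Glo luminescence (cellular ATP) was read after 48 or 72 hr of compound exposure at 37 degree Celsius. Cells were HEK 293 plated at 250 cells/well.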
An asterisk follows results filed as active; i = inactive; ? = inconclusive; · = no result shown; [ ] = remark or other dose. Unless noted, the call rests on the fitted dose curve; in most records, active means well fitted curve in the direction sought with a large enough effect; inconclusive means small, poorly fitted or top-dose-only effect, or another doubt; inactive means no such curve, though single readings can be large; an effect the other way counts as inactive or inconclusive. On the % scale 0 is the no-effect control and ±100 the full control effect; potency means the concentration at half of the fitted maximal effect.

SMILES	3T3 cytotox	NPR1 antag	GPT2 inhibitor	Luciferase inh	HEK cytotox
CCCCn1c(=O)c(C(=O)N2CCN(C(=O)N(C)C)CC2)nc2cccnc21	-3.8%	·	i	·	-0.8%
NC(=O)Cc1c[nH]c2ncc(-c3ccc(Cl)cc3)cc12	?	-24.2%[70.6 µM]	3.6%[88.5 µM]	79.4µM*	?
COC(=O)[C@@H]1Cc2c([nH]c3ccccc23)[C@H]2C[C@@H](NCCN(C)C)C[C@@H](c3ccc(F)cc3)N21	14.1µM*	-0.2%	-17.3%	i	20µM*
COc1ccccc1Nc1ncc2c(n1)CN([S+](=O)([O-])c1ccccc1)CCN2	?	-11.2%[70.6 µM]	i	i	100µM*
Cn1c2c(c3ccccc31)CN(C(=O)Nc1ccc(Cl)cc1Cl)CC2	?	-19.1%	i	25.1µM*	?
CCN1c2cc(C(=O)Nc3ccc(Cl)cc3)ccc2C(=O)N2CCCCCC21 (stereo not drawn)	?	-6.8%	i	i	44.7µM*
CC1(COc2ccc3[nH]ccc3c2)COc2ccc(C(=O)Nc3cccnc3)cc2N1 (stereo not drawn)	89.1µM*	?	i	i	100µM*
Cc1ccc(OCc2nc(C3CCCN3C(=O)C3CC3)no2)cc1 (stereo not drawn)	-7.5%	-3.6%	i	i	3.2%
COCCNC(=O)CC(c1ccc(Cl)cc1)c1c[nH]c2ccc([N+](=O)[O-])cc12 (stereo not drawn)	?	?	i	i	39.8µM*
CCCCN(CCC(=O)NCCc1ccccc1)C(=O)c1cc(C)oc1C	35.5µM*	?	i	i	14.1µM*
COc1ccc(NC(=O)O[C@@H]2CC[C@]3(C)C(CC[C@@H](O)[C@H]3CC(=O)NCc3ccc4c(c3)OCO4)[C@]2(C)CO)cc1 (stereo partly drawn)	44.7µM*	5.5%	-6.3%	i	?
COc1ccccc1Nc1ccnc(N2CCC[C@H]2C(=O)NCCc2ccccc2F)n1	-19.1%	·	i	·	?
CCCCCNC(=O)CCN(CC)C(=O)c1cc(C)oc1C	?	-15.0%	?	i	?
c1ccc(-c2nnc([C@H]3CCN(C4CCC4)C3)o2)cc1	-13.6%[230 µM]	-6.4%[70.6 µM]	i	25.1µM*	?
Cc1noc(C)c1[S+](=O)([O-])NC1CCN(C(=O)c2ccc(-c3ncccc3C#N)cc2)CC1	?	·	i	·	4.8%
O=C(c1cccc2ncccc12)N1CCC2(CC1)Nc1ccccc1NC2=O	-22.0%	2.3%	-10.4%	i	?
COc1cc(C(=O)NC2CCCN(c3cc(-c4ccccc4)[nH]n3)C2)cc(OC)c1OC (stereo not drawn)	?	-9.8%	?	35.5µM*	?
CC(=O)NCCNC(=O)c1cccc(-c2ccc(C(F)(F)F)cc2)c1	-35.1%	·	i	·	-17.0%
Cc1cc(C)c(CN2CCC(n3cc(C(C)(C)N)nn3)CC2)c(C)c1	79.4µM*	7.2%	i	i	?
COCCN1Cc2ccc(NCC(C)C)nc2C(C)(C(=O)Nc2cccc(F)c2)C1 (stereo not drawn)	25.1µM*	-12.5%[70.6 µM]	3.3%[88.5 µM]	i	44.7µM*
Cn1ccc2cc(-c3ccc4c(n3)c(=O)ncn4CC3CC3)ccc21	?	-10.9%[70.6 µM]	0.3%[88.5 µM]	44.7µM*	-22.3%[172 µM]
O=C(Cc1ccccc1Cl)Nc1cccc(-c2nnc3n2CCCC3)c1	-9.8%	2.0%	?	i	-9.9%
N#CC1CCN(C(=O)CNC(=O)c2ccc(-c3cnc4ccccc4c3)cc2)CC1	?	·	-18.4%	·	?
Fc1ccc(-c2cnc([C@@H]3COCCN3CC3CC3)[nH]2)cc1	?	-1.8%[70.6 µM]	-2.0%[88.5 µM]	i	?
COc1ccccc1-c1cnc(NC(=O)c2ccc(F)c(Cl)c2)c2c1CCO2	?	-25.0%[70.6 µM]	-2.2%[88.5 µM]	17.8µM*	?
SMILES	3T3 cytotox	NPR1 antag	GPT2 inhibitor	Luciferase inh	HEK cytotox
Clc1ccc(C2Cn3nnc(-c4noc(C5CCCC5)n4)c3CO2)cc1 (stereo not drawn)	-12.1%	-22.5%	i	i	?
Cc1noc(-c2ccc(S(=O)(=O)N3C[C@H](C4CC4)[C@@H](N)C3)o2)c1C	?	1.1%	-0.6%[11.5 µM]	i	?
C[S+](=O)([O-])c1ccc(-c2cc(C(=O)NCC(F)F)nn3cccc23)cc1	?	·	i	·	?
COCCN1C(=O)c2ccccc2C(C(=O)Nc2ccc3c(c2)OCO3)C12CCCC2 (stereo not drawn)	-2.5%	-0.6%	2.1%	i	-11.6%
Cc1ccc(NC(=O)C2CCN(C(=O)c3ncn4c3COC(c3ccc(F)cc3)C4)CC2)cc1C (stereo not drawn)	i	0.7%	4.8%	35.5µM*	12.5%
O=C(NCCNC(=O)c1cccc(Cl)c1)c1ccc(-c2cccc(C(F)(F)F)c2)cc1	-4.1%	·	·	·	-2.3%
Cc1cc(=O)n(CC(=O)Nc2cc(F)ccc2F)c(N2CCc3ccccc3C2)n1	?	0.8%	i	i	?
COc1ccc(Cl)cc1-c1ncc2c(n1)OCCN(c1ccccc1)C2=O	39.8µM*	4.7%[70.6 µM]	-5.5%[88.5 µM]	?	3.6%[172 µM]
O=C(c1ccc(Cl)cc1)N1CC2(CCCN(Cc3cccnc3)C2)Cc2ccccc21 (stereo not drawn)	?	·	-0.8%	·	39.8µM*
Cc1ccc([S+](=O)([O-])N2CCN(C(=O)c3nc4cccnc4n(CC(C)C)c3=O)CC2)cc1	?	·	i	·	?
COc1ccc(-c2nc(C3CC3)nc3c2CCN(C(=O)c2ccccc2)CC3)cc1	?	·	-9.5%	·	?
COc1ccc(OCC2(C)COc3ccc(C(=O)NCc4ccco4)cc3N2)cc1 (stereo not drawn)	?	?	-22.3%[88.5 µM]	i	?
O=C(C1CCCN(Cc2cccc(-c3cccs3)c2)C1)N1CCCC1 (stereo not drawn)	?	·	i	·	70.8µM*
COc1cccc(-c2ncc3c(n2)OCCN(c2cccc(C(F)(F)F)c2)C3=O)c1	?	-23.8%[70.6 µM]	-10.7%[88.5 µM]	2µM*	?
Cc1cc(C)cc(-c2ccc(CN3CC4CCC(C3)N4c3ccc(C(F)(F)F)cc3)cc2)c1	-18.4%	·	-12.8%	·	-3.4%
Cc1ccc(CNC(=O)N2CCCC(Cn3cnc4cccnc43)C2)cc1 (stereo not drawn)	-10.5%	0.7%	-0.1%	i	?
Cn1cnc2cc(-c3cccc(C(F)(F)F)c3)cc(C(=O)NCc3cccnc3)c21	?	-5.6%[70.6 µM]	-0.2%[88.5 µM]	i	100µM*
Cc1ccccc1C(=O)N1CCCC(c2nn(-c3ccccn3)c(=O)[nH]2)C1 (stereo not drawn)	-11.2%	·	i	·	0.6%
NS(=O)(=O)c1ccc(CCNC(=O)c2cc(-c3ccc[nH]3)n[nH]2)cc1	i	3.9%	i	i	0.3%
C[C@H]1CCCN1C(=O)c1nnc(COc2ccccc2)n1-c1ccccc1	89.1µM*	-12.7%[70.6 µM]	-16.3%[88.5 µM]	i	?
O=C(NCCN1CCOCC1)c1cc(-c2cc(Cl)cc(Cl)c2)c2nncn2n1	-19.0%	·	i	·	1.9%
Cc1nc(C)c(C(=O)N2CC(Oc3cccc(-c4nc(-c5ccccc5)no4)c3)C2)s1	?	-24.4%	1.6%	?	39.8µM*
CNC(=O)[C@H]1C[C@]2(CCCCN(C)C2=O)N(C(=O)Cc2cccs2)[C@H]1c1ccccc1	?	·	·	·	4.7%

Screens: PubChem BioAssay, National Center for Advancing Translational Sciences (NCATS)
